According to PubChem BioAssay:
For part of these data: Entries with a potency or affinity are not part of this list. Activity calls are given as the source filed them.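 The calls were made as follows, unless noted: active = fluorescence ratio normalized to control raised more than 50% in primary screen plus both repeat runs; inactive = the rest.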

Assays:
[1] = tested on: TRPC4 beta (transient receptor potential cation channel C4), mouse; experiment: TRPC4 cation channel opening, retest – cell-based, Fluo4 calcium, HEK293 TRPC4beta/mu-opioid, duplicates, 10 µM, confirmation (AID 2426); conditions: Fluo4 calcium fluorescence, at 10 µM; hits give high values;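 as to activation: percent rise of integrated ratio over buffer wells lacking compound which define 0%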
[2] = tested on: transient receptor potential cation channel C4 beta (TRPC4), mouse; experiment: TRPC4 cation channel opening, second retest – cell-based, second round, Fluo4, HEK293 TRPC4beta/mu-opioid, 1 µM, confirmation (AID 2461;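 active = primary screen active and over 50% activation in each of two duplicate runs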); conditions: Fluo4 calcium fluorescence, at 1 µM; hits give high values
[3] = tested on: TRPC4 (transient receptor potential cation channel C4 beta), mouse; experiment: potentiation of DAMGO EC20 TRPC4 response – cell-based, second round, Fluo-4, HEK293 TRPC4beta/mu-opioid, 1 µM, confirmation (AID 2554;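 active = primary screen hit whose fluorescence ratio, in both repeats, exceeds the weak agonist control mean by 3 SD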); conditions: DAMGO EC20, Fluo-4 calcium flux, at 1 µM; hits give high values
[4] = tested on: TRPC4 beta (transient receptor potential cation channel C4), mouse; experiment: potentiation of DAMGO EC20 TRPC4 response – cell-based, Fluo-4, HEK293 TRPC4beta/mu-opioid, confirmation (AID 2555;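 active = primary screen hit whose calcium fluorescence ratio, in both repeats, exceeds the weak agonist control mean by 3 SD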); conditions: DAMGO EC20, Fluo-4 calcium flux, at 10 µM; hits give high values
[5] = biological target: Short transient receptor potential channel 4 (Mus musculus) (UniProt Q9QUQ5); experiment: blockers of DAMGO-evoked TRPC4 calcium flux – cell-based, Fluo4, HEK293 TRPC4beta/mu-opioid, confirmation (AID 2636;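 active = calcium signal cut by more than 3 SD below the full-agonist control yet still positive, in both repeats and the earlier primary screen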); conditions: at 10 µM; hits give high values
[6] = biological target: Short transient receptor potential channel 4 (Mus musculus) (UniProt Q9QUQ5); experiment: blockers of DAMGO-evoked TRPC4 calcium flux – cell-based, second round, Fluo4, HEK293 TRPC4beta/mu-opioid, 1 µM, confirmation (AID 2637;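 active = calcium signal ratio cut to more than 3 SD under the fully stimulated control mean yet still positive, in both repeats and the primary screen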); conditions: at 1 µM; hits give high values
[7] = biological target: Short transient receptor potential channel 4 (Mus musculus) (UniProt Q9QUQ5); experiment: calcium entry via TRPC4 opening agents – cell-based, HEK293 TRPC4/mu-opioid, Fluo-4 calcium, dose response (AID 434937;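 active = primary screen activator hit with a dose response curve and TRPC4 channel activation at any tested dose; inactive = no activation, no dose response, or not a primary hit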); conditions: HEK293 TRPC4 cells, Fluo-4 calcium fluorescence ratio; series mostly up to 20 µM
[8] = biological target: Short transient receptor potential channel 4 (Mus musculus) (UniProt Q9QUQ5); experiment: potentiation of DAMGO-evoked TRPC4 calcium signal – cell-based, HEK293 TRPC4/mu-opioid, Fluo-4 calcium, EC20 DAMGO, dose response (AID 434941;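 active = earlier screen potentiator hit that boosts the TRPC4 ion channel at some dose, with a dose response; inactive = no potentiation, no dose response, or not a prior hit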;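 also: calcium entry triggered by an EC20 dose of DAMGO at the co-expressed mu-opioid receptor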); conditions: HEK293 TRPC4/mu-opioid cells, Fluo-4 calcium fluorescence; series mostly up to 20 µM
[9] = biological target: Short transient receptor potential channel 4 (Mus musculus) (UniProt Q9QUQ5); experiment: block of DAMGO-driven TRPC4 calcium entry – cell-based, HEK293 TRPC4/mu-opioid, Fluo-4 calcium, dose response (AID 434942;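 active = primary screen inhibitor hit that blocks the TRPC4 channel at some tested dose, yielding a dose curve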); conditions: HEK293 TRPC4/mu-opioid cells, DAMGO-evoked Fluo-4 calcium ratio; series mostly up to 20 µM
[10] = biological target: Short transient receptor potential channel 6 (Mus musculus) (UniProt Q61143); experiment: TRPC6 blockade by TRPC4 inhibitor hits – cell-based, HEK293, membrane potential dye, duplicate, selectivity assay for TRPC4 inhibitor project, confirmation (AID 434948;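 active = active in primary screen and both duplicates, each dropping signal beyond three positive-control SD with fluorescence still positive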); conditions: HEK293 TRPC6, membrane potential dye fluorescence, at 10 µM, stimulated with maximal-effect acetylcholine; hits give high values
[11] = biological target: Short transient receptor potential channel 6 (Mus musculus) (UniProt Q61143); experiment: TRPC6 opening by TRPC4 activator hits – cell-based, HEK293, membrane potential dye, duplicate, selectivity assay for TRPC4 activator project, confirmation (AID 434950;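 active = membrane potential signal rise above negative control mean plus 3 SD in both duplicates, also active in the earlier TRPC4 screen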); conditions: HEK293 TRPC6, membrane potential fluorescence, at 10 µM; activation: hits give high values; outcome: activation
[12] = biological target: Short transient receptor potential channel 6 (Mus musculus) (UniProt Q61143); experiment: positive modulators of mouse TRPC6 channel – HEK293 cells, membrane potential dye, duplicate, selectivity assay for TRPC4 potentiator project, confirmation (AID 434952;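 active = compound raising the membrane signal above positive-control mean plus 3 SD in both repeats, and a primary screen hit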); conditions: HEK293 TRPC6, membrane potential dye fluorescence, at 10 µM, maximal acetylcholine added after compound; hits give high values
[13] = biological target: Short transient receptor potential channel 4 (Mus musculus) (UniProt Q9QUQ5); experiment: calcium flux activators in TRPC4/5HT1a cells, counter-screen for TRPC4 activator project, cell-based, second counter screen, HEK293 TRPC4/5HT1a, Fluo-4 (AID 434977;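 active = calcium signal rise above buffer-control mean plus 5 SD in both duplicates, and also a hit in the primary screen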); conditions: Fluo-4 calcium flux, at 10 µM; hits give high values
[14] = serotonin-gated TRPC4 signal block – cell-based, second counter screen, HEK293 TRPC4/5HT1a, Fluo-4, counter-screen for TRPC4 inhibitor project, confirmation (AID 434978;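 active = primary screen active whose calcium signal fell more than 3 SD beyond the full-serotonin control mean in both duplicate plates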;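 as to outcome: serotonin given first at submaximal then at maximal dose after compound preincubation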); conditions: Fluo-4 calcium flux, at 10 µM, serotonin added to trigger calcium flux; hits give high values
[15] = tested on: TRPC4 (mouse), co-expressed with 5HT1a in HEK293; experiment: enhancement of serotonin-evoked TRPC4 response – cell-based, second counter screen, HEK293 TRPC4/5HT1a, Fluo-4, counter-screen for TRPC4 potentiator project, confirmation (AID 434979;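 active = signal rise over 3 SD above mean of control wells given weak agonist, in both repeats and first screen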); conditions: Fluo-4 calcium flux, at 10 µM, serotonin added at its EC20 dose; hits give high values
[16] = nonspecific calcium rise without TRPC4 – cell-based, HEK293 mu-opioid receptor line, counter-screen for TRPC4 activator project, confirmation (AID 449723;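 active = hit in primary screen, with calcium signal over 5 SD above buffer well mean in both duplicates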;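 also: counter screen cells carry the mu-opioid receptor alone and lack TRPC4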); conditions: HEK293 mu-opioid cells, Fluo-4 calcium fluorescence, at 10 µM; hits give high values
[17] = nonspecific potentiation of DAMGO calcium response – cell-based, HEK293 mu-opioid receptor line, counter-screen for TRPC4 allosteric potentiator project, confirmation (AID 449724;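 active = calcium signal rise more than 3 SD above the low-dose agonist control mean, in both duplicate plates and the primary screen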); conditions: HEK293 mu-opioid receptor cells, Fluo-4 calcium flux, at 10 µM, compound added before EC20 DAMGO stimulus; hits give high values

Sequence of Short transient receptor potential channel 6 (Mus musculus) (Q61143 whole entry, looked up): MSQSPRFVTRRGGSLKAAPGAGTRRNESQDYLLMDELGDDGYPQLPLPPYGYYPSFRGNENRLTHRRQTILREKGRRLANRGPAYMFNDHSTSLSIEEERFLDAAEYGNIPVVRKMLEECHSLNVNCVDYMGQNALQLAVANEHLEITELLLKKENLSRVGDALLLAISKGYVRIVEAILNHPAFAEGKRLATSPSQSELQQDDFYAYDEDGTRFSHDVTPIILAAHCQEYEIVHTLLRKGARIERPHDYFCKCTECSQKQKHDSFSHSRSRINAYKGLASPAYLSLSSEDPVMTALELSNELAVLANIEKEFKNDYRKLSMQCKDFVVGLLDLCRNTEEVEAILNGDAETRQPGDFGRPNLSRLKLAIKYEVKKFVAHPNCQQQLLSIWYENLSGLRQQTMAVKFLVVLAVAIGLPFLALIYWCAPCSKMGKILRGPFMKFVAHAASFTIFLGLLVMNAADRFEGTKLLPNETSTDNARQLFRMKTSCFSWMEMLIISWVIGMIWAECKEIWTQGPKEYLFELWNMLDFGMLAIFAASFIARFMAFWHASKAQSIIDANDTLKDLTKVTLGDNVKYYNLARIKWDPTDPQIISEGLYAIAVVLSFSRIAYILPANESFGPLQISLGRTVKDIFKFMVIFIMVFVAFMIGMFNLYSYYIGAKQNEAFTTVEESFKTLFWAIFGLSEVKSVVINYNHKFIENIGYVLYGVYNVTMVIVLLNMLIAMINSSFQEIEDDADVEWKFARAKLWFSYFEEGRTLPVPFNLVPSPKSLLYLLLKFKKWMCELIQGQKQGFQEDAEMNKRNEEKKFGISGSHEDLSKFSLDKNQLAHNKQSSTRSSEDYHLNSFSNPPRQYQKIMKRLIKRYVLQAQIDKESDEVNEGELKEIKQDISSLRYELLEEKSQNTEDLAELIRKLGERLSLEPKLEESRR
Sequence of Short transient receptor potential channel 4 (Mus musculus) (Q9QUQ5 whole entry, looked up): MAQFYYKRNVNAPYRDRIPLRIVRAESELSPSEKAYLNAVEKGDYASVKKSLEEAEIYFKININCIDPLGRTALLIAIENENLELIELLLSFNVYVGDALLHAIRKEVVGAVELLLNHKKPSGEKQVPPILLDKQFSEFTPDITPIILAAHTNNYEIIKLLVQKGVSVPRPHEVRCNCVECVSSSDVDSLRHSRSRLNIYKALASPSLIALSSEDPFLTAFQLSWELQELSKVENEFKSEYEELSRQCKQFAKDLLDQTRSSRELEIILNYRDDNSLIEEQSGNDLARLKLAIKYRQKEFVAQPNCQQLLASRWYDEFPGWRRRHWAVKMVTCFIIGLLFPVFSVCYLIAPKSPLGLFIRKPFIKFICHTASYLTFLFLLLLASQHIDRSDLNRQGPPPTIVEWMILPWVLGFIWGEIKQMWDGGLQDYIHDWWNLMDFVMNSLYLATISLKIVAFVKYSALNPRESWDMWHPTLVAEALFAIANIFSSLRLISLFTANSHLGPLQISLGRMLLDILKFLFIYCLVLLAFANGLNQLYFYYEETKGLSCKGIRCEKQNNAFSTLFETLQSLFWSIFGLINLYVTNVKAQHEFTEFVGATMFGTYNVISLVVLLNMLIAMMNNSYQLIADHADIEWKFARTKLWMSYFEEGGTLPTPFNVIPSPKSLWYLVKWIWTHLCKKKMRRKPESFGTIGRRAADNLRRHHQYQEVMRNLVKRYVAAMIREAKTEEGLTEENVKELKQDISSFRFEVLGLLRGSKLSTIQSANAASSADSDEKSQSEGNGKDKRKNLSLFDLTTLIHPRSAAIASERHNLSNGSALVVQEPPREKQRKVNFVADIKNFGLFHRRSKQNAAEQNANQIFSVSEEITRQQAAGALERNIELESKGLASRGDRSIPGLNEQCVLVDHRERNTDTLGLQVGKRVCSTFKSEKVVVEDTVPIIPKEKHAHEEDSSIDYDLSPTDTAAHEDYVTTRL

Cc1cc(Cl)ccc1OC(C)C(=O)Nc1ccccc1N1CCOCC1 (stereo not given)
active: potentiation [4] 25% | activation [17] 1140%
inactive: outcome [1] | outcome [2] | outcome [3] | outcome [5] | outcome [6] | outcome [7] | outcome [8] | outcome [9] | outcome [10] | outcome [11] | outcome [12] | outcome [13] | outcome [14] | outcome [15] | outcome [16]

CN(C(=O)COC(=O)c1sc2ccccc2c1Cl)C1CCCCC1
inactive: outcome [1] | outcome [2] | outcome [3] | outcome [5] | outcome [6] | outcome [7] | outcome [8] | outcome [9] | outcome [10] | outcome [11] | outcome [12] | outcome [13] | outcome [14] | outcome [16] | outcome [17]
active: potentiation [4] 36% | potentiation [15] 64.8%

O=S(=O)(Cc1ccccc1)N1CCC(c2nc(-c3cccs3)no2)CC1
active: potentiation [4] 13% | potentiation [15] 11.4%
inactive: outcome [1] | outcome [2] | outcome [3] | outcome [5] | outcome [6] | outcome [7] | outcome [8] | outcome [9] | outcome [10] | outcome [11] | outcome [12] | outcome [13] | outcome [14] | outcome [16] | outcome [17]

c1ccc(-c2nc(NCc3cccnc3)c3ccccc3n2)cc1
active: inhibition [5] 89% | inhibition [14] 36.3%
inactive: outcome [1] | outcome [2] | outcome [3] | outcome [4] | outcome [6] | outcome [7] | outcome [8] | outcome [9] | outcome [10] | outcome [11] | outcome [12] | outcome [13] | outcome [15] | outcome [16] | outcome [17]

COc1ccccc1CCc1nnc(CCC(=O)NCCCOc2cccnc2)o1
active: inhibition [5] 48%
inactive: outcome [1] | outcome [2] | outcome [3] | outcome [4] | outcome [6] | outcome [7] | outcome [8] | outcome [9] | outcome [10] | outcome [11] | outcome [12] | outcome [13] | outcome [14] | outcome [15] | outcome [16] | outcome [17]

CN(CC(=O)Nc1sc2c(c1C#N)CCCCC2)Cc1nc2ccccc2c(=O)[nH]1
inactive: outcome [1] | outcome [2] | outcome [3] | outcome [4] | outcome [5] | outcome [6] | outcome [7] | outcome [8] | outcome [9] | outcome [10] | outcome [11] | outcome [12] | outcome [13] | outcome [14] | outcome [15] | outcome [16] | outcome [17]

CCCCCOc1ccc2oc(=O)c3c(c2c1)CCCN3C(=O)CN1CCCC(C(=O)OCC)C1 (stereo not given)
active: potentiation [15] 7.34%
inactive: outcome [1] | outcome [2] | outcome [3] | outcome [4] | outcome [5] | outcome [6] | outcome [7] | outcome [8] | outcome [9] | outcome [10] | outcome [11] | outcome [12] | outcome [13] | outcome [14] | outcome [16] | outcome [17]

CCN(CC)CCOC(=O)c1cccc(Br)c1
active: potentiation [3] 14% | potentiation [4] 12% | potentiation [15] 8.39%
inactive: outcome [1] | outcome [2] | outcome [5] | outcome [6] | outcome [7] | outcome [8] | outcome [9] | outcome [10] | outcome [11] | outcome [12] | outcome [13] | outcome [14] | outcome [16] | outcome [17]

COC(=O)[C@@]12CCCCN1[C@H](c1ccc(-c3ccccc3)cc1)[C@@H]1C(=O)N(C)C(=O)[C@@H]12
inactive: outcome [1] | outcome [2] | outcome [3] | outcome [4] | outcome [5] | outcome [6] | outcome [7] | outcome [8] | outcome [9] | outcome [10] | outcome [11] | outcome [12] | outcome [13] | outcome [14] | outcome [16] | outcome [17]
active: potentiation [15] 20.4%

CCN1CCN(c2ccc(S(=O)(=O)N3CCCCC3)cc2NC(=O)c2cc3ccccc3o2)CC1
active: potentiation [4] 27% | potentiation [15] 24.6%
inactive: outcome [1] | outcome [2] | outcome [3] | outcome [5] | outcome [6] | outcome [7] | outcome [8] | outcome [9] | outcome [10] | outcome [11] | outcome [12] | outcome [13] | outcome [14] | outcome [16] | outcome [17]

CC(C)CCOc1ccc(C(=O)NCC(c2ccco2)N(C)C)cc1 (stereo not given)
inactive: outcome [1] | outcome [2] | outcome [3] | outcome [4] | outcome [6] | outcome [7] | outcome [8] | outcome [9] | outcome [10] | outcome [11] | outcome [12] | outcome [13] | outcome [14] | outcome [15] | outcome [16] | outcome [17]
active: inhibition [5] 89%

COc1ccc(C(=O)CN2CCN(CCN3C(=O)c4cccc5cccc(c45)C3=O)CC2)cc1
active: potentiation [3] 21% | potentiation [4] 29% | potentiation [15] 18.9%
inactive: outcome [1] | outcome [2] | outcome [5] | outcome [6] | outcome [7] | outcome [8] | outcome [9] | outcome [10] | outcome [11] | outcome [12] | outcome [13] | outcome [14] | outcome [16] | outcome [17]

Cn1c(=O)c2c(nc(CN3CCc4ccccc4C3)n2Cc2ccccc2)n(C)c1=O
active: potentiation [3] 40% | potentiation [15] 97.6%
inactive: outcome [1] | outcome [2] | outcome [4] | outcome [5] | outcome [6] | outcome [7] | outcome [8] | outcome [9] | outcome [10] | outcome [11] | outcome [12] | outcome [13] | outcome [14] | outcome [16] | outcome [17]

COc1ccc(-n2cc(CNCc3cccnc3)c(-c3cccc(F)c3)n2)cc1
inactive: outcome [2] | outcome [3] | outcome [4] | outcome [5] | outcome [6] | outcome [7] | outcome [8] | outcome [9] | outcome [10] | outcome [11] | outcome [12] | outcome [13] | outcome [14] | outcome [15] | outcome [16] | outcome [17]
active: activation [1] 84%

COc1cc2cc(C)c(SCC(=O)N3CCN(C(=O)c4ccco4)CC3)nc2cc1OC
inactive: outcome [1] | outcome [2] | outcome [3] | outcome [4] | outcome [5] | outcome [6] | outcome [7] | outcome [8] | outcome [9] | outcome [10] | outcome [11] | outcome [12] | outcome [13] | outcome [14] | outcome [15] | outcome [16] | outcome [17]
